# Reference: the supplement of paper PMC7411054
# Where a name gives a salt, the structure may show the parent alone.
# Key:
# Experiment in all cases: lowest phenotypically active concentration; higher = less potent
# Details in all cases: treatment time: 24 h
# A549-CANX-COX4 = tested on: A549-CANX-COX4
# How it was run: (§1)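 Fifteen gene-edited A549, HepG2 and WPMY1 reporter lines (BFP segmentation plus GFP and RFP/FusionRed markers) were treated at 0.3, 1, 3 or 9 µM for 24 h, four wells each, then imaged live. Live-cell features per well were normalised to DMSO control wells. Deviation required ≥3 of 4 wells beyond the 95th percentile of DMSO Euclidean distances, and reproducibility required median replicate Pearson correlation above the 95th percentile of non-replicates. Phenotypic activity needed both criteria.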
# A549-TP53BP1-CLTA = tested on: A549-TP53BP1-CLTA
# How it was run: as §1
# HepG2-CANX-COX4 = tested on: HepG2-CANX-COX4
# How it was run: as §1
# HepG2-TP53BP1-CLTA = tested on: HepG2-TP53BP1-CLTA
# How it was run: as §1
# HepG2-TUBA1B-RELA = tested on: HepG2-TUBA1B-RELA
# How it was run: as §1
# WPMY1-ACTB-RAB5A = tested on: WPMY1-ACTB-RAB5A
# How it was run: as §1
# WPMY1-GM130-SQSTM1 = tested on: WPMY1-GM130-SQSTM1
# How it was run: as §1
# WPMY1-TP53BP1-CLTA = tested on: WPMY1-TP53BP1-CLTA
# How it was run: as §1
# WPMY1-TUBA1B-RELA = tested on: WPMY1-TUBA1B-RELA
# How it was run: as §1
# HepG2-GM130-SQSTM1 = tested on: HepG2-GM130-SQSTM1
# How it was run: as §1
SMILES,lowest phenotypically active concentration (A549-CANX-COX4),lowest phenotypically active concentration (A549-TP53BP1-CLTA),lowest phenotypically active concentration (HepG2-CANX-COX4),lowest phenotypically active concentration (HepG2-TP53BP1-CLTA),lowest phenotypically active concentration (HepG2-TUBA1B-RELA),lowest phenotypically active concentration (WPMY1-ACTB-RAB5A),lowest phenotypically active concentration (WPMY1-GM130-SQSTM1),lowest phenotypically active concentration (WPMY1-TP53BP1-CLTA),lowest phenotypically active concentration (WPMY1-TUBA1B-RELA),lowest phenotypically active concentration (HepG2-GM130-SQSTM1)
C[C@@H](Nc1ncnc2[nH]c(-c3ccc(O)cc3)cc12)c1ccccc1 [PKI 166 hydrochloride],3 µM,3 µM,9 µM,9 µM,9 µM,9 µM,3 µM,3 µM,9 µM,–
CN1CCc2cccc3c2[C@H]1Cc1ccc(O)c(O)c1-3 [r(-)-apomorphine],9 µM,9 µM,–,–,–,9 µM,≤ 0.3 µM,–,9 µM,–
CN(C)CC(=O)Nc1ccc2[nH]c(=O)c3ccccc3c2c1 [PJ 34 hydrochloride],9 µM,–,9 µM,9 µM,9 µM,9 µM,9 µM,–,9 µM,9 µM
CCCCOc1c(C(=O)c2c(F)cc(C)cc2F)cnc2[nH]ncc12,≤ 0.3 µM,–,–,3 µM,≤ 0.3 µM,≤ 0.3 µM,–,–,3 µM,9 µM
"O=c1cc(-c2ccccc2)oc2c(O)c(O)ccc12 [7,8-Dihydroxyflavone]",9 µM,–,9 µM,–,–,9 µM,9 µM,–,9 µM,9 µM
C=C1CC[C@@H]2[C@](C)(CO)[C@H](O)CC[C@@]2(C)[C@@H]1C/C=C1/C(=O)OC[C@H]1O [Andrographolide],9 µM,–,3 µM,3 µM,3 µM,–,9 µM,–,9 µM,1 µM
C/C(=N/NC(=N)N)c1ccc(NC(=O)Nc2ccc(/C(C)=N/NC(=N)N)cc2)cc1,9 µM,–,9 µM,9 µM,3 µM,3 µM,9 µM,–,–,3 µM
OCc1cc(C(O)CNCCCCCCOCCCCc2ccccc2)ccc1O (stereo unspecified) [salmeterol],9 µM,–,–,9 µM,9 µM,9 µM,1 µM,9 µM,9 µM,9 µM
C=C1C(=O)O[C@@H]2C=C(C)CCC=C(C)CC[C@@H]12 [Costunolide],9 µM,–,9 µM,9 µM,–,9 µM,9 µM,9 µM,9 µM,3 µM
O=C1/C(=C\c2ccncc2)CCC/C1=C\c1ccncc1,3 µM,–,3 µM,3 µM,3 µM,3 µM,3 µM,9 µM,3 µM,1 µM
CCCOc1ccc(CCc2nc3cc(-c4c(C)noc4C)ccc3n2CCN2CCOCC2)cc1,9 µM,–,9 µM,9 µM,–,–,–,–,–,–
O=c1c(-c2ccc(O)cc2)coc2cc(O[C@@H]3O[C@H](CO)[C@@H](O)[C@H](O)[C@H]3O)cc(O)c12 [Genistin],9 µM,9 µM,–,–,–,9 µM,–,9 µM,–,–
CCn1c(=O)n([C@H]2CCCN(c3nccc(-c4cc5ccccc5o4)n3)C2)c2ccccc21,3 µM,9 µM,–,–,–,–,–,–,–,–
Cc1cccc(C)c1OCC(=O)N[C@@H](Cc1ccccc1)[C@@H](O)C[C@H](Cc1ccccc1)NC(=O)[C@H](C(C)C)N1CCCNC1=O [lopinavir],9 µM,–,–,–,9 µM,–,–,–,–,–
CC/C(=C(/c1ccccc1)c1ccc(OCCN(C)C)cc1)c1ccccc1 [tamoxifen],9 µM,–,–,9 µM,3 µM,9 µM,9 µM,9 µM,9 µM,9 µM
c1cc(-c2cc(C3CCNCC3)[nH]n2)ccn1,9 µM,–,9 µM,–,–,9 µM,–,–,–,–
Cc1nnc(-c2ccc3occ(-c4ccc(S(C)=O)cc4)c3c2)o1 (stereo unspecified),9 µM,9 µM,9 µM,–,3 µM,9 µM,9 µM,9 µM,–,9 µM
CCCCc1oc2ccc(NS(C)(=O)=O)cc2c1C(=O)c1ccc(OCCCN(CCCC)CCCC)cc1 [dronedarone],9 µM,–,–,9 µM,3 µM,9 µM,–,9 µM,9 µM,9 µM
C=C1C(=O)O[C@@H]2[C@H]3O[C@]3(C)CCC=C(C)CC[C@@H]12 [Parthenolide],9 µM,–,9 µM,–,–,9 µM,9 µM,–,9 µM,3 µM
Cc1cc(F)c(Nc2ncnc3cc(OCc4ccccc4)ccc23)cc1O,9 µM,–,–,–,–,–,–,–,9 µM,–
O=S(=O)(c1cccc2c(O)nccc12)N1CCCNCC1 [HA 1100 hydrochloride],9 µM,9 µM,≤ 0.3 µM,1 µM,–,9 µM,9 µM,9 µM,3 µM,9 µM
O=C(O)Cc1cccc(OCCCN(Cc2cccc(C(F)(F)F)c2Cl)CC(c2ccccc2)c2ccccc2)c1 [GW 3965 hydrochloride],9 µM,–,9 µM,–,9 µM,–,–,–,–,–
O=C(O)[C@@H]1[C@H]2C[C@H]3c4[nH]c5ccccc5c4CCN3C[C@@H]2CC[C@@H]1O [Yohimbinic acid monohydrate],–,9 µM,–,–,–,9 µM,9 µM,9 µM,9 µM,–
Cc1noc(C)c1-c1ccc2c(c1)nc(CCc1ccc(OCCCN(C)C)cc1)n2CCN1CCOCC1,–,9 µM,9 µM,9 µM,9 µM,9 µM,9 µM,9 µM,9 µM,9 µM
COc1cc(N2CCC(N)CC2)ccc1Nc1ncc(Cl)c(-c2c[nH]c3ccccc23)n1,–,3 µM,1 µM,3 µM,1 µM,1 µM,1 µM,≤ 0.3 µM,1 µM,3 µM
C[C@H]1Oc2cc(cnc2N)-c2c(nn(C)c2C#N)CN(C)C(=O)c2ccc(F)cc21,–,3 µM,3 µM,3 µM,≤ 0.3 µM,–,–,9 µM,–,3 µM
CC(C)OC(=O)c1cc2c(OCC(O)CNC(C)(C)C)cccc2[nH]1 (stereo unspecified),–,9 µM,–,3 µM,9 µM,3 µM,9 µM,9 µM,9 µM,–
